# Biological target: ROPN1
# Test: pooled miR-30 sensor sort-seq; sequence = guide strand
# Settings: shRNA
# Further: reference of the scale not given here.
row,Sequence,sensor-assay potency score (higher = more potent)
1,TCCACTTTGGCAATATACGTGT,-0.784
2,TACAAGAAAATTGATTTTGGGT,0.726
3,TTCTGAAGTACAATCATCTCTG,0.437
4,TCTGAAGTACAATCATCTCTGT,0.301
5,TTCCATGTAGTTTAGCATCCTG,-0.0226
6,AACTGGAAGGTGCTGAACGGGA,-0.696
7,ATCAGGGCCAATTACTTCCTGT,-0.778
8,TCACTGTGATTATACCATCAGG,-1.52

# Biological target: RORB
# Test: as above
# Settings: shRNA
row,Sequence,sensor-assay potency score (higher = more potent)
1,TTGATCATTTTGACAGAGCTCC,0.0925
2,TTGCTTAAATACCTGCAGCTTC,-0.375
3,TATAACGGAGGAAACAGTGTAT,0.0235
4,TTCACATGTGATGACTCCGTAG,-1.17
5,TATCTGTTTGATTCCAGTCATG,-1.6
6,TTGTTCTGCTGGCTCCTCCTAA,-0.741
7,TTAAACAGTTTCTCTGCCTTGG,0.233
8,TTTAATTTCTTCATAGGTGTGG,0.75
9,TTAATTTCTTCATAGGTGTGGG,0.03
10,TTCCAGTCATGTCAAGTCCTGA,-0.578
11,ATCATTTTGACAGAGCTCCATG,-1.14
12,TAGGGCAAGACACTTCTGCAGT,-0.56

# Biological target: RPF2
# Test: as above
# Settings: shRNA
row,Sequence,sensor-assay potency score (higher = more potent)
1,TTAAGTACTTTTGTCACTGTTG,-0.124
2,TCTTTTTATATAGTACACCGTA,-0.652
3,TTTGCTTAGGTCTTGCTTCTGC,0.678
4,TTGTAGTTTGCTTAGGTCTTGC,-0.359
5,TTAGTCTTCTATAATCTTCTGT,0.354
6,TTATATAGTACACCGTATGGTT,-0.793
7,ATAATCTTCTGTTACATCGAAA,-0.564
8,TAATTTATAAAGGTCATCCGAT,-0.21
9,TTTCAGTGCATACACATCTTTA,-0.778
10,TTACATCGAAATCATCGCCAGC,-0.787
11,TAGTCTTCTATAATCTTCTGTT,-0.606
12,TTCAACAGCAACTTATAGCTTC,0.301

# Biological target: RPL19
# Test: as above
# Settings: shRNA
row,Sequence,sensor-assay potency score (higher = more potent)
1,TAAAGTCTTGATGATCTCCTCC,0.336
2,ATTGGCTGTACCCTTCCGCTTA,-0.619
3,AAGTCTTGATGATCTCCTCCTT,0.211
4,TTACCTATGCCCATGTGCCTGC,-0.132
5,ATTGGGGTCTAACCAGACCTTC,-1.59
6,TTGCGTGCTTCCTTGGTCTTAG,-0.319
7,TTTTTGAACACATTCCCCTTCA,-0.0211
8,TGTTTTTGAACACATTCCCCTT,-1.21

# Source: the OligoGym collection
